# The entries come from a sample that favours hits as a whole.
# Sm TGR inh = inhibitors of Schistosoma mansoni thioredoxin glutathione reductase; Q962Y6; purified TGR, DTNB reduction, TNB absorbance 405 nm; Potency, µM (titrated, usually from 114 µM), for inactives: at the highest dose activity change, negative = inhibition, usual class: inhibitors; hit rate 3% among 360,000; also: potency is read from the fitted curve at half-maximal effect; % is scaled to controls: 0 for no effect and ±100 for the full control effect; nearly all actives have a fitted effect of over 60% in size
#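 Kinetic colorimetric format: TGR-catalysed, NADPH-driven DTNB reduction monitored via TNB absorbance. Enzyme dispensed at 20 nM; compound exposure 15 min at room temperature before reaction start.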
# Tb PYK inh = T. brucei pyruvate kinase inhibition; TbPYK enzyme, Kinase-Glo Plus ATP luminescence, 45 min; Potency, µM (highest dose often 76.8 µM), for inactives: at the top dose activity, negative = inhibition, usual class: inhibitors; hit rate 0.12% among 410,000; AID 624173; Q57TT1; also: potency is read from the fitted curve at half-maximal effect; % is scaled to controls: 0 for no effect and ±100 for the full control effect; nearly all actives have a fitted effect of over 50% in size
#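 Enzyme and substrate buffer are dispensed first and compound is pin-transferred. ADP at 130 uM final then starts the reaction, which runs 45 min at room temperature. Detection reagent is added for 10 min before luminescence is imaged.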
# LmPK inh = LmPK (Leishmania mexicana) enzyme inhibition. Q27686. purified LmPK, Kinase-Glo ATP luminescence, 1 h. Potency, µM (highest dose often 57.5 µM), for inactives: at the highest dose activity change, negative = inhibition, most hits filed as inhibitors. hit rate 0.37% among 290,000; also: potency is read from the fitted curve at half-maximal effect; % is scaled to controls: 0 for no effect and ±100 for the full control effect
#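 Purified LmPK (0.1 nM) with 0.5 mM PEP and 0.1 mM ADP in imidazole buffer pH 7.2 with MgCl2/KCl, 1 h at room temperature. ATP formed was read by luciferase luminescence and normalized to no-enzyme and uninhibited controls.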
# Giardia FBPA inh = blocks Giardia fructose-bisphosphate aldolase activity | A8B2U2 | purified Giardia FBPA | Potency, µM (doses to about 59.6 µM), without a hit: top-dose activity, negative = inhibition, most hits filed as inhibitors | hit rate 0.71% among 290,000 | AID 2451; also: potency is read from the fitted curve at half-maximal effect; % is scaled to controls: 0 for no effect and ±100 for the full control effect; nearly all actives have a fitted effect of over 55% in size
# Target sequence (A8B2U2 whole entry, looked up): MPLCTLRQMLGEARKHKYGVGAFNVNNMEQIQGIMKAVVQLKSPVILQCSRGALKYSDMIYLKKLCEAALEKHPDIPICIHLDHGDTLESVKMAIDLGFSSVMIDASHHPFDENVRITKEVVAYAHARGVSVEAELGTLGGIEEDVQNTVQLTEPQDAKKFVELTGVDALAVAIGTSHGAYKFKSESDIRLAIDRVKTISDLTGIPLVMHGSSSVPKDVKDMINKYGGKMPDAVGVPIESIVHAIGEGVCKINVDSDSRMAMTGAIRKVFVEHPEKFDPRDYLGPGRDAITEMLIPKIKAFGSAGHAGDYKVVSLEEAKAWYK
#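 Giardia FBPA (40 nM reagent) was preincubated 10 min at RT with compound (up to 57.5 uM final), then substrate plus GAPDH/TPI/NAD/arsenate coupling system with diaphorase/resazurin was added; resorufin fluorescence (525/598 nm) was read after 20 min.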
# Cycloheximide cs = counter-screen hit for Shiga toxin inhibitors, cycloheximide; cell reporter, cycloheximide protein synthesis inhibition counterscreen; max response, %; hit rate 12% among 300,000; in the data active = max response mostly above about 13%, no sharp cut-off; inactive = mostly below about 14%; also: read at 38.3 µM for the half of the compounds with a filed dose; 0% is about no effect
# Shiga toxin inh = Shiga toxin inhibition; Vero cells, Shiga toxin protein synthesis inhibition reporter; inhibition, % at 38.7 µM; hit rate 9.2% among 290,000; in the data active = inhibition mostly above about 28%, no sharp cut-off; inactive = mostly below about 43%; also: 0% is about no effect
# * marks the source's active call; other numbers are inactive results; ? = inconclusive; . = no result given; + = active, no number. Unless noted, calls follow the shape of the dose curve; as a rule, active = well fitted curve in the direction sought with a large enough effect; inconclusive = small, poorly fitted or top-dose-only effect, or another doubt; inactive = no such curve, though single readings can be large; an effect the other way counts as inactive or inconclusive.
SMILES,Sm TGR inh,Tb PYK inh,LmPK inh,Giardia FBPA inh,Cycloheximide cs,Shiga toxin inh
CC1CCCCN1C(=O)CCc1nnc(Cc2c[nH]c3ccccc23)o1 (configuration not stated),35µM*,-6%,2%,3%,7,8
CCCNC(=O)COC(=O)c1ccccc1C(=O)c1ccc(Cl)c([N+](=O)[O-])c1,?,-1%,0%,-4%,60*,41
CCN(CC)C(=O)CSc1nnc(-c2ccco2)o1,-7%,-11%,4%,0%,23*,47*
COc1ccc(OC)c(CCNc2ncnc3onc(-c4ccc(F)cc4)c23)c1,-6%,-2%,.,.,.,.
COc1cccc(NC(=O)NC2(C(F)(F)F)Oc3ccccc3O2)c1,40µM*,-4%,1%,-2%,45*,66*
Cc1ccc(NC(=O)c2cccc(N3CCCS3(=O)=O)c2)cc1,10%,-10%,.,.,.,.
Cc1cn2c(=O)c(S(=O)(=O)NCc3ccccc3Cl)c(C)nc2s1,1%,1%,.,.,.,.
COc1ccccc1CNC(=O)COC(=O)CNS(=O)(=O)c1ccc(C)cc1,35µM*,-7%,1%,.,14,-11
CCC(C)c1cc([N+](=O)[O-])cc([N+](=O)[O-])c1OC(=O)OC(C)C (configuration not stated),.,.,.,-18%,6,15
Cc1cccc(NC(=O)CSc2nnc(CNC(=O)c3c(F)cccc3Cl)o2)c1C,5%,2%,.,.,.,.
CCOc1ccccc1NC(=O)c1ccc2c(c1)CCCN2S(C)(=O)=O,2%,-7%,.,.,.,.
CN(C)c1ccc(C(=O)OCC(=O)N2CCCC2)cc1,-2%,-6%,2%,2%,32*,53*
Cc1ccccc1CN1C(=O)C(O)(CC(=O)c2cccc(Br)c2)c2ccccc21 (configuration not stated),3%,7%,.,.,.,.
Cc1cccc(C)c1OCc1cc(C(=O)N2CCC(C3CCCCC3)C2)no1 (configuration not stated),.,3%,.,.,.,.
Cc1ccc(C(=O)Nc2ccc3c(c2)nc2n3CCSC2)cc1,?,-10%,-11%,0%,31*,52
CCOc1ccc(C(=O)Nc2c(C(=O)Nc3ccccc3F)oc3ccccc23)cc1OCC,-1%,-1%,.,.,.,.
CSc1nc(O)c(N=Nc2ccc(F)cc2F)c(=O)[nH]1,-7%,-16%,16µM*,-21%,30*,54*
N/C(=N\OC(=O)C1CCCCC1)c1ccccn1,-22%,-27%,14µM*,-1%,31*,86*
Cc1cccc(NC(=O)NCCCCc2ccccc2)c1,3%,4%,-6%,-11%,10,23*
Cc1ccc(F)cc1NC(=O)COC(=O)COc1ccc(C#N)cc1,3%,0%,.,.,.,.
Cc1[nH]c2ccccc2c1C(=O)C(=O)Nc1ccc2c(c1)OCO2,-1%,0%,6%,.,28*,47*
C(=N\Nc1ccccn1)/c1ccc2c(c1)OCCO2,6%,-1%,-18%,1%,35*,33*
CC(C)CC(NC(=O)CN)C(=O)NC(Cc1ccccc1)C(=O)O (configuration not stated),.,.,.,-6%,.,.
CN(C)c1cccc(C(=O)N2CCCC(CCC(=O)NCc3ccccc3F)C2)c1 (configuration not stated),-25%,-5%,-2%,-3%,30*,16
Cn1nnc2cc(C(=O)Nc3ccccc3)ccc21,4%,3%,7%,-5%,16*,32
COc1ccc(OC)c(/C=C2\SC(N3CCCCC3)=NC2=O)c1,-9%,-1%,-1%,9%,10,19
CCOc1ccc(NCc2cccn2-c2nnc(N3CCC(C(=O)NCc4ccccc4Cl)CC3)s2)cc1,?,-8%,.,.,.,.
Cc1cccc([C@@H]2C[C@H]3CN(Cc4cccc(Cl)c4)C(=O)[C@]34CCCN24)n1,28µM*,?,0%,-6%,-3,3

# Compound activity as filed in PubChem BioAssay.
